Structures are written as SMILES. Results filed as inconclusive are left out. Entries that show only a call come without a potency. Some structures have more than one record in an assay (separate samples or runs), and their calls can disagree. Active and inactive are the calls of the source. Unless noted, calls come from the whole dose curve. Residues, ends and D or L forms follow the SMILES beside them.

A short description of one assay: qHTS assay to identify small molecule agonists of the hypoxia (HIF-1) signaling pathway - cell viability counter screen (AID 1224844). Note: nearly all actives have a fitted effect of over 50% in size. Note: potency is the fitted concentration of half-maximal effect. The settings on record: HRE-bla ME-180 viability, CellTiter-Glo luminescence, 17 h; series mostly up to 76.8 µM; activity change, negative = cytotoxicity: at the top concentration. An outline of the steps: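 Cytotoxicity measured by CellTiter-Glo ATP luminescence in the wells also read for beta-lactamase signal. Cells were HRE-bla ME-180 (2,000/well, 0.5% dialyzed FBS), exposed to compounds for 17 h at 37C.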
(In qHTS, concentration-response curves come from the screen itself.)
For the compound `O=C1CN(/N=C/c2ccc([N+](=O)[O-])o2)C(=O)N1`, the Potency result is “inactive”.

For the compound `CC(O)C(=O)O` (stereo not drawn), the Potency result was “inactive”.

As to `O=NO`, the Potency result is “inactive”.

In the case of `CNC[C@H](O)c1cccc(O)c1`, the Potency result was “inactive”.

As to `CCOc1ccc(NC(=O)CC(C)O)cc1` (stereo not drawn), the Potency entry is “inactive”.

In the case of `CCCC(CCC)C(=O)O`, the Potency result was “inactive”.

With `O=C(O)C(=O)O`, the Potency result is “inactive”.

For `CCCCC(CC)COC(=O)/C=C/c1ccc(OC)cc1` (stereo not drawn), the Potency result is “inactive”.

In the case of `O=S(=O)(O)NC1CCCCC1`, the Potency result is “inactive”.

Consider `O=C(O)c1cccnc1`, for which the Potency entry was “inactive”.

For `NC(N)=O`, the Potency entry is “inactive”.

Regarding `CCCCC1C(=O)N(c2ccccc2)N(c2ccccc2)C1=O`, the Potency result was “inactive”.

In the case of `CC(O)CO` (stereo not drawn), the Potency entry was “inactive”.

`O=c1ccc2ccccc2o1`: the Potency entry was “inactive”.

With `O=C(c1ccccc1)c1ccccc1`, the Potency entry is “inactive”.

On to `NS(=O)(=O)c1cc(C(=O)O)c(NCc2ccco2)cc1Cl`, for which the Potency result is “inactive”.

In the case of `CC(C)(Oc1ccc(C2CC2(Cl)Cl)cc1)C(=O)O` (stereo not drawn), the Potency result was “inactive”.

Consider `CC(C)[C@@H]1CC[C@@H](C)C[C@H]1O`, for which the Potency result was “inactive”.

With `CC(=O)Nc1nnc(S(N)(=O)=O)s1`, the Potency entry is “inactive”.

`O=C(O)c1cccc([N+](=O)[O-])c1`: the Potency entry was “inactive”.

For `NC(=O)NC1NC(=O)NC1=O` (stereo not drawn), the Potency result is “inactive”.

For `O=S(=O)(O)c1ccc2cc(O)ccc2c1`, the Potency result was “inactive”.

On to `c1ccc2[nH]ccc2c1`, for which the Potency was 17.1 µM (active) and inactive.

With `CCCCOC(=O)CC(CC(=O)OCCCC)(OC(C)=O)C(=O)OCCCC`, the Potency entry was “inactive”.

As to `O=C1NC(=O)c2ccccc21`, the Potency result was “inactive”.

Regarding `N=C(N)c1ccc(OCCCCCOc2ccc(C(=N)N)cc2)cc1`, the “activity change, negative = cytotoxicity” value was -0.791% [at 35.3 µM] (inactive).

Take `O=C(O)/C=C\C(=O)O`: the Potency result is “inactive”.

As to `CC(=O)OCC(COC(C)=O)OC(C)=O`, the Potency entry is “inactive”.

As for `CC1(C)[C@@H]2CC[C@@]1(C)C(=O)C2`, the Potency entry was “inactive”.

With `C/C=C/c1ccc(OC)cc1`, the Potency entry was “inactive”.

Regarding `O=C(O)CCC(=O)O`, the Potency entry is “inactive”.

Turning to `COC(=O)[C@H](Cc1ccccc1)NC(=O)[C@@H](N)CC(=O)O` (H-Asp-Phe-OMe), the Potency result was “inactive”.

As to `C1N2CN3CN1CN(C2)C3`, the Potency result is “inactive”.

As for `O=C(c1ccccc1)C(O)c1ccccc1` (stereo not drawn), the Potency result was “inactive”.

As to `O=C(O)CCCCC(=O)O`, the Potency result is “inactive”.

Consider `O=c1cc[nH]c(=S)[nH]1`, for which the Potency result is “inactive”.

The next assay is described as follows: qHTS assay to identify small molecule agonists of H2AX (AID 1224845; active = well fitted activation curve with a large enough effect in the signal ratio in the repeat runs, not every such curve was filed as active; the % refers to the signal ratio). The settings on record: CHO-K1 phospho-H2AX Ser139 HTRF, 3 h; series mostly up to 154 µM; activation (H2AX phosphorylation): at the top concentration. Put shortly: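 Wild-type CHO-K1 cells plated overnight, then exposed 3 hr at 37C to compounds at 15 concentrations (0.76% DMSO). Lysed, then HTRF anti-pH2AX(S139)-cryptate/anti-H2AX-d2 detection after 24 hr at room temperature; emissions 665 and 620 nm.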
As to `O=C1CN(/N=C/c2ccc([N+](=O)[O-])o2)C(=O)N1`, the call was inactive.

In the case of `CC(O)C(=O)O` (stereo not drawn), the call was inactive.

With `O=NO`, the result was inactive.

For `CNC[C@H](O)c1cccc(O)c1`, the compound was called inactive.

For the compound `CCOc1ccc(NC(=O)CC(C)O)cc1` (stereo not drawn), the call was inactive.

On to `CCCC(CCC)C(=O)O`, for which the outcome was inactive.

For `O=C(O)C(=O)O`, the result was inactive.

For the compound `CCCCC(CC)COC(=O)/C=C/c1ccc(OC)cc1` (stereo not drawn), the compound was classed as inactive.

On to `O=S(=O)(O)NC1CCCCC1`, for which the result was inactive.

With `O=C(O)c1cccnc1`, the call was inactive.

Regarding `NC(N)=O`, the result was inactive.

Take `CCCCC1C(=O)N(c2ccccc2)N(c2ccccc2)C1=O`: the call was inactive.

On to `CC(O)CO` (stereo not drawn), for which the result was inactive.

On to `O=c1ccc2ccccc2o1`, for which the call was inactive.

Regarding `O=C(c1ccccc1)c1ccccc1`, the compound was called inactive.

Turning to `NS(=O)(=O)c1cc(C(=O)O)c(NCc2ccco2)cc1Cl`, the call was inactive.

For `CC(C)(Oc1ccc(C2CC2(Cl)Cl)cc1)C(=O)O` (stereo not drawn), the result was inactive.

As for `CC(C)[C@@H]1CC[C@@H](C)C[C@H]1O`, the result was inactive.

On to `CC(=O)Nc1nnc(S(N)(=O)=O)s1`, for which the compound was classed as inactive.

`O=C(O)c1cccc([N+](=O)[O-])c1`: the compound was called inactive.

Take `NC(=O)NC1NC(=O)NC1=O` (stereo not drawn): the compound was classed as inactive.

On to `O=S(=O)(O)c1ccc2cc(O)ccc2c1`, for which the outcome was inactive.

As for `c1ccc2[nH]ccc2c1`, the result was inactive.

Regarding `CCCCOC(=O)CC(CC(=O)OCCCC)(OC(C)=O)C(=O)OCCCC`, the compound was called inactive.

For `O=C1NC(=O)c2ccccc21`, the call was inactive.

For `N=C(N)c1ccc(OCCCCCOc2ccc(C(=N)N)cc2)cc1`, the call was inactive.

Take `O=C(O)/C=C\C(=O)O`: the result was inactive.

Turning to `CC(=O)OCC(COC(C)=O)OC(C)=O`, the outcome was inactive.

As to `CC1(C)[C@@H]2CC[C@@]1(C)C(=O)C2`, the result was inactive.

With `C/C=C/c1ccc(OC)cc1`, the outcome was inactive.

Take `O=C(O)CCC(=O)O`: the result was inactive.

Turning to `COC(=O)[C@H](Cc1ccccc1)NC(=O)[C@@H](N)CC(=O)O` (H-Asp-Phe-OMe), the outcome was inactive.

With `C1N2CN3CN1CN(C2)C3`, the compound was classed as inactive.

On to `O=C(c1ccccc1)C(O)c1ccccc1` (stereo not drawn), for which the call was inactive.

Consider `O=C(O)CCCCC(=O)O`, for which the compound was called inactive.

Turning to `O=c1cc[nH]c(=S)[nH]1`, the result was inactive.

The next assay can be described thus: qHTS assay to identify small molecule agonists of the hypoxia (HIF-1) signaling pathway (AID 1224846; active = well fitted activation curve with a large enough effect in the signal ratio in the repeat runs, not every such curve was filed as active; the % refers to the signal ratio). The settings on record: HRE-bla ME-180 cells, beta-lactamase ratio, 17 h; series mostly up to 76.8 µM; activation: at the top concentration. An outline of the steps:
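Compounds added to ME-180 cells carrying hypoxia-response-element beta-lactamase reporter (0.5% dialyzed FBS, 5 h preplating), 17 h at 37C; agonist activity detected by CCF4-AM B/G FRET read-out.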
On to `O=C1CN(/N=C/c2ccc([N+](=O)[O-])o2)C(=O)N1`, for which the outcome was inactive.

Turning to `CC(O)C(=O)O` (stereo not drawn), the result was inactive.

Take `O=NO`: the outcome was inactive.

Turning to `CNC[C@H](O)c1cccc(O)c1`, the result was inactive.

Turning to `CCOc1ccc(NC(=O)CC(C)O)cc1` (stereo not drawn), the outcome was inactive.

With `CCCC(CCC)C(=O)O`, the outcome was inactive.

Turning to `O=C(O)C(=O)O`, the outcome was inactive.

As to `CCCCC(CC)COC(=O)/C=C/c1ccc(OC)cc1` (stereo not drawn), the outcome was inactive.

Regarding `O=S(=O)(O)NC1CCCCC1`, the outcome was inactive.

As to `O=C(O)c1cccnc1`, the result was inactive.

Regarding `NC(N)=O`, the outcome was inactive.

`CCCCC1C(=O)N(c2ccccc2)N(c2ccccc2)C1=O`: the outcome was inactive.

With `CC(O)CO` (stereo not drawn), the outcome was inactive.

Regarding `O=c1ccc2ccccc2o1`, the outcome was inactive.

For `O=C(c1ccccc1)c1ccccc1`, the result was inactive.

As to `NS(=O)(=O)c1cc(C(=O)O)c(NCc2ccco2)cc1Cl`, the result was inactive.

On to `CC(C)(Oc1ccc(C2CC2(Cl)Cl)cc1)C(=O)O` (stereo not drawn), for which the outcome was inactive.

On to `CC(C)[C@@H]1CC[C@@H](C)C[C@H]1O`, for which the outcome was inactive.

With `CC(=O)Nc1nnc(S(N)(=O)=O)s1`, the outcome was inactive.

As for `O=C(O)c1cccc([N+](=O)[O-])c1`, the outcome was inactive.

On to `NC(=O)NC1NC(=O)NC1=O` (stereo not drawn), for which the outcome was inactive.

Take `O=S(=O)(O)c1ccc2cc(O)ccc2c1`: the outcome was inactive.

Regarding `c1ccc2[nH]ccc2c1`, the result was inactive.

Consider `CCCCOC(=O)CC(CC(=O)OCCCC)(OC(C)=O)C(=O)OCCCC`, for which the result was inactive.

Consider `O=C1NC(=O)c2ccccc21`, for which the outcome was inactive.

Take `N=C(N)c1ccc(OCCCCCOc2ccc(C(=N)N)cc2)cc1`: the outcome was inactive.

`O=C(O)/C=C\C(=O)O`: the result was inactive.

Turning to `CC(=O)OCC(COC(C)=O)OC(C)=O`, the outcome was inactive.

Consider `CC1(C)[C@@H]2CC[C@@]1(C)C(=O)C2`, for which the outcome was inactive.

Turning to `C/C=C/c1ccc(OC)cc1`, the result was inactive.

Turning to `O=C(O)CCC(=O)O`, the outcome was inactive.

Take `COC(=O)[C@H](Cc1ccccc1)NC(=O)[C@@H](N)CC(=O)O` (H-Asp-Phe-OMe): the result was inactive.

Turning to `C1N2CN3CN1CN(C2)C3`, the outcome was inactive.

In the case of `O=C(c1ccccc1)C(O)c1ccccc1` (stereo not drawn), the outcome was inactive.

In the case of `O=C(O)CCCCC(=O)O`, the outcome was inactive.

Turning to `O=c1cc[nH]c(=S)[nH]1`, the outcome was inactive.
